Reference: PubChem BioAssay (NCI)
About 83,000 compounds went through this panel and 20% of them were active in at least one assay; those are over-represented in the sample as a whole.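 Note: values are percent growth. 100 is the growth of untreated cells, values between 100 and 0 indicate rising inhibition; between -100 and 0 indicates cell death.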 Active and inactive are the calls of the source.

Tested on: CCRF-CEM leukemia
Assay: NCI-60 one-dose screen, 48 h (100 = growth as untreated, 0 = no growth, -100 = all killed)
Settings: 10 µM
Protocol: Growth inhibition of the CCRF-CEM human tumor cell line is measured as a screen for anti-cancer activity. Cells are grown in 96 well plates and exposed to the test compound for 48 hours. Compounds are tested at a single concentration, which is 10^-5 M for most compounds. The reported endpoint is percent growth (GI% or GIPRCNT), where numbers from 0 - 100% represent growth inhibition, and numbers from -100% - 0 represent cell death. For example, a value of 40 represents 60% growth inhibition. A value of 0 means no net growth occurred over the course of the experiment. A value of -40 indicates 40% of cells at the beginning of the experiment died by the end of the experiment. A value of -100 means all cells are dead at the end of the experiment.
NCI-60 Human Tumor Cell Lines Screen was performed using the standard one-dose NCI protocol, which is described in more detail at https://dtp.cancer.gov/discovery_development/nci-60/default.htm.
Compounds with GIPRCNT values below 10 were considered active. Activity score was based on GIPRCNT using the following formula: […]
Score is 0 for GIPRCNT values of 100 or above, 50 for GIPRCNT values of 0, and 100 for GIPRCNT values of -100.

Compound | growth
COc1ccc(-c2nnc(SC/C(=N\O)c3ccccc3)o2)cc1 | 88.9% (inactive)
Cc1ccc(-n2nnc3c(sc4ccccc43)c2=O)cc1 | 76.3% (inactive)
COC(=O)C1(C(=O)OC)C2C(=O)C3C(C21)C3(C(=O)OC(C)(C)C)C(=O)OC(C)(C)C (stereo not given) | 102% (inactive)
CC(C)c1ncc(CO)n1Cc1c(Cl)cccc1Cl | 103% (inactive)
O=C(COc1ccc(Cl)cc1Cl)Oc1coc(CSc2nc3ccccc3s2)cc1=O | 88.7% (inactive)
COc1ccc(-c2csc(NC(=O)CO[N+](=O)[O-])n2)cc1 | 97.9% (inactive)
O=C(Cn1ccc(=O)[nH]c1=O)c1ccc([N+](=O)[O-])o1 | 83% (inactive)
COc1ccc(C2C=C(c3ccc(OC)c(OC)c3)N=C3SC=CN32)c(Br)c1 (stereo not given) | -2.4% (active)
CCN1CCOC1C(C)C (stereo not given) | 103% (inactive)
COc1ccc(S(=O)(=O)Nc2cc(/C=C\c3cc(OC)c(OC)c(OC)c3)ccc2OC)cc1 | 15.4% (inactive)
Cc1cc(C(C)(C)CC(C)(C)C)ccc1OCCOCC[N+](C)(C)Cc1ccccc1 | -8.84% (active)
C=CCOc1ccc2c(c1)CC[C@@H]1[C@@H]2CC[C@]2(C)C(=O)/C(=N/O)C[C@@H]12 | 6.37% (active)
Fc1cc(-c2ncc(-c3cc(F)c(F)c(F)c3)c(NC3CCCCCC3)n2)cc(F)c1F | 96.2% (inactive)
CC(=O)Nc1nc(C)c(C(=O)NNC=O)s1 | 101% (inactive)
Cc1ccc(/C=C2\CN(Cc3cn(CCNc4ccnc5cc(Cl)ccc45)nn3)C/C(=C\c3ccc(C)cc3)C2=O)cc1 | 11.7% (inactive)
COc1ccc(C2CC(c3ccc(-c4ccccc4)cc3)=NN2c2ccc(S(N)(=O)=O)cc2)cc1 (stereo not given) | 51.7% (inactive)
NC1CCC(Nc2nc(NCc3ccc(-c4ccco4)nc3)c3ncn(C4CCCC4)c3n2)CC1 (stereo not given) | -0.411% (active)
NC(=O)C12C(=O)NC(=O)C1(C(=O)O)C21CCCC1 (stereo not given) | 96.9% (inactive)
C=CCNCCCN1C(=O)c2ccc3c4c(ccc(c24)C1=O)C(=O)N(CCCNCC=C)C3=O | 4.96% (active)
COc1cc(C2CC(=O)Nc3c2c(C)nn3-c2nc3ccccc3[nH]2)cc(OC)c1O (stereo not given) | 0.819% (active)

Compound | growth
Cc1ccc2c(c1)-c1cc(C)nn1-c1ccc(C#N)cc1O2 | 46.2% (inactive)
Nc1nc2c(nnn2C2CC(O)C(CO)O2)c(=O)[nH]1 (stereo not given) | 19.4% (inactive)
COc1ccc(-c2[nH]ncc2-c2cc(OC)c(OC)c(OC)c2)cc1 | 2.66% (active)
O=c1oc2c3ccc4cnccc4c3[nH]c2c2ccccc12 | -1.54% (active)
O=CNc1c(Cl)cc2c(c1Cl)Cc1cc([N+](=O)[O-])ccc1-2 | 14.7% (inactive)
COc1cc(-c2nc3cc(Cl)c(Cl)cc3[nH]2)ccc1OCC(=O)NN | 59.8% (inactive)
Nc1c(CNCc2nnn(Cc3ccccc3)c2N)nnn1Cc1ccccc1 | 95.4% (inactive)
CCN1CCN(c2ccc(Nc3ncnc4c3nnn4CCc3cc(OC)cc(OC)c3)cc2)CC1 | 86.4% (inactive)
Nc1nsc(C(=O)c2ccc(O)cc2)n1 | 89.8% (inactive)
N=C(N)c1ccc(-c2ccc(-c3cccs3)s2)nc1 | 31.6% (inactive)
CC(Oc1ccc(Cl)cc1)c1ccccc1 (stereo not given) | 94.1% (inactive)
O=C(Nc1cccc(Cl)c1)Nc1cc2ncncc2cc1OCc1cccc(F)c1 | 2.81% (active)
COc1ccc(C2C=C(c3ccc(Cl)c(Cl)c3)N=C3SC(C)=CN32)cc1OC (stereo not given) | 58.5% (inactive)
COc1ccc(Nc2ccnc(N3CCN(c4ccnc5cc(Cl)ccc45)CC3)n2)cc1 | 2.09% (active)
Cc1cc(Nc2cccc(F)c2)nc(NCc2ccccc2)n1 | 12.8% (inactive)
Cc1ccc(NS(=O)(=O)c2ccccc2)c(NS(=O)(=O)c2ccccc2)c1 | 96% (inactive)
CC(=O)Nc1ccc2c(c1)C(N1CC3CCC(CC3)C1)c1ccccc1-2 (stereo not given) | 74.5% (inactive)
CCCCCCCC/C=C/CCCCCCCCC1=NCCN1CCO | 19.7% (inactive)
COc1cc(-c2c(C#N)c(N)n3c(nc4ccccc43)c2C#N)cc(Br)c1OC | 19.6% (inactive)
CCNC(=S)NN | 46.2% (inactive)
